An excerpt weighted towards active compounds, which were near 4.1% of everything screened.
hcDAF12 agonist: activates DAF-12 receptor from parasite H. contortus; 370,000 tested, 1.4% active; HEK293 hcDAF-12 lit1-tk-luc reporter, luminescence; 0% DMSO, 100% Δ7-dafachronic acid; activation, % at 6.8 µM;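 active = activation above the mean of all tested compounds plus 3 SD, cut at about 5.5% in these data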
hgDAF12 agonist: hgDAF-12 agonism, primary luciferase screen | HEK293 GAL4-hgDAF12 UAS-luciferase reporter, agonist luminescence; normalized to butyrate control | activation, % at 6.8 µM | 370,000 tested, 1.8% active;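 active = activation above a cutoff set at the mean of all screened compounds plus 3 SD, cut at about 10% in these data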
DAX1 inh-1: inhibitors of human orphan nuclear receptor DAX1 (NR0B1) | P51843 | AID 504766 | 340,000 tested, 0.99% active | inhibition, % at 6.75 µM | HEK293 Gal4-DAX1 luciferase reporter, luminescence;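 active = inhibition above the mean over all tested compounds plus 3 SD, cut at about 4.2% in these data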;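 also: inhibition shows as a rise in luminescence from relieved DAX1 repression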
Target sequence (P51843 207-470 limits assumed): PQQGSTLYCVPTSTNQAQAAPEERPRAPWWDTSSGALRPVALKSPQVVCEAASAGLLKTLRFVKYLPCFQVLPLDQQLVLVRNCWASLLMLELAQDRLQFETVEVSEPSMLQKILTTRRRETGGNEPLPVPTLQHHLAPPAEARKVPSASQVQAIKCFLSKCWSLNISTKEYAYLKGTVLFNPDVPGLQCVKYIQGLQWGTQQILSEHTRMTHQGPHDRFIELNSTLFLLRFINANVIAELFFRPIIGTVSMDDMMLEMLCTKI
DAX1 inh-2: inhibitors of DAX1 repression of SF-1 activated StAR promoter; inhibition, % at 6.8 µM; HEK293T StAR-luciferase reporter, SF-1/DAX-1 repression relief; 370,000 tested, 1.1% active;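 active = inhibition above the mean over all tested compounds plus 3 SD, cut at about 3.6% in these data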;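 also: higher inhibition means more luminescence from relief of DAX-1 repression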
ssDAF12 agonist: activators of S. stercoralis DAF-12 nuclear receptor. HEK293 ssDAF-12/GRIP1 lit1-tk-luc reporter, luminescence; % of 3 µM dafachronic acid response. activation, % at 6.8 µM. 370,000 tested, 1% active;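 active = activation above the mean over all tested compounds plus 3 SD, cut at about 0.9% in these data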
DAX1 inh confirm: NR0B1 (human) inhibition, confirmation; shares compounds with DAX1 inh-2; HEK293T StAR-promoter luciferase reporter, SF-1/DAX-1 repression; inhibition, % at 6.8 µM; 2,400 tested, 87% active; AID 652134;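 active = inhibition above the average of every tested compound plus 3 SD, cut at about 3.8% in these data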;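 also: active compounds raise luminescence by relieving repression of the StAR reporter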
SF1 mutant ctr: nonselective inhibitor or artifact in SF-1 mutant DAX1 counter-screen; inhibition, % at 6.8 µM; 2,400 tested, 78% active; HEK293 StAR-luciferase, SF-1 AF2 mutant, luminescence; AID 652136; shares compounds with DAX1 inh-2;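 active = inhibition above the mean of all tested compounds plus 3 SD, cut at about 3% in these data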
LXR ag: activates human LXR-beta, counter-screen for hcDAF-12 agonists. HEK293 Gal4-LXR tk-luc reporter, luminescence, 24 h; normalized: DMSO 0%, positive control 100%. shares compounds with hcDAF12 agonist. activation, % at 6.8 µM. 3,400 tested, under 10 active;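 active = mean percent activation of the reporter above a cutoff set as the average over tested compounds plus their standard deviation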
Target sequence (P55055 whole entry, looked up, the tested form may be a part): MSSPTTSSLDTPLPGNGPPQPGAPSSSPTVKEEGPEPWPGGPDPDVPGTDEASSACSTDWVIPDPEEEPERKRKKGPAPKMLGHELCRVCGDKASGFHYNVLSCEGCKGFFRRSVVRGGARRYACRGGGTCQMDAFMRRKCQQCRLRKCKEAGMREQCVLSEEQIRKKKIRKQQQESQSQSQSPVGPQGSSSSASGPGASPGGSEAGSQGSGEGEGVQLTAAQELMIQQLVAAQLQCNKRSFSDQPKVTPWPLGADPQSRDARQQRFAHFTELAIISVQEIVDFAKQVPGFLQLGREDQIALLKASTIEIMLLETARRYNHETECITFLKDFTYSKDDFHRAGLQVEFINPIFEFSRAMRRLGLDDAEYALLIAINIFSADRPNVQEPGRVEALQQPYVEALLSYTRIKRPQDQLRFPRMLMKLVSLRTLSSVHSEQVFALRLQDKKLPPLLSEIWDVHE
hcDAF12 ag: hcDAF-12 agonism, confirmation assay; 3,400 tested, 61% active; AID 743032; shares compounds with hcDAF12 agonist; activation, % at 6.8 µM; HEK293 hcDAF-12 lit1-tk-luc reporter, luminescence; % of Δ7-dafachronic acid response;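 active = mean activation across triplicate tests above the threshold derived from the earlier primary screen, cut at about 5.5% in these data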
Large screens that a line does not name were inactive (follow-up assays come after a bar, where shown); ! = not active in a repeat.

COc1cc2c(c3oc4cccc(O)c4c(=O)c13)[C@@H]1C=CO[C@@H]1O2	none (no result: DAX1 inh-1)
O=P(OCCCl)(OCCCl)OCCCl	none (no result: DAX1 inh-1)
Oc1ccc2ccccc2c1CN1CC=C(c2ccccc2)CC1	DAX1 inh-1 5.2
C/C(=N\NC(=O)c1ccccc1)c1c(O)n(C2CCCCC2)c(=O)[nH]c1=O	DAX1 inh-2 6.0 | DAX1 inh confirm inactive | SF1 mutant ctr inactive
C[C@H](NC(=O)OCc1ccccc1)C(=O)NC(Cc1ccccc1)P(=O)(Oc1ccccc1)Oc1ccccc1 (stereo not given in full)	none (no result: DAX1 inh-1)
CC(C)S(=O)(=O)N1Cc2ccc(Br)cc2-n2nncc2C1	none (no result: DAX1 inh-1)
COC(=O)C1=C(c2ccc(OC(F)(F)F)cc2)C[C@@H]2CC[C@H]1N2C(=O)NCc1ccco1	none (no result: DAX1 inh-1)
C=C1[C@@H](C)[C@H]2[C@H](Cc3ccccc3)NC(=O)[C@]23OC(=O)/C=C/[C@H](O)CCC[C@@H](C)C/C=C/[C@H]3[C@@H]1O	none
COc1ccc2nc(NC3=NCCN3)sc2c1	hcDAF12 agonist 10.2, hgDAF12 agonist 11.9, ssDAF12 agonist 1.0 | LXR ag inactive | hcDAF12 ag 7.4
CN1C2CCC1C(C(=O)Oc1ccccc1)C(c1ccc(Cl)cc1)C2 (stereo not given)	none (no result: DAX1 inh-1)
OCC#CC[N+]1(CC#Cc2ccccc2)CCOCC1	DAX1 inh-1 4.3
N#CCCC#N	none (no result: DAX1 inh-1)
Cc1c(P(=S)(c2ccccc2)c2ccccc2)c2ccccc2n1C	none (no result: DAX1 inh-1, DAX1 inh-2)
Fc1ccc2nc(-c3ccc(CN4CCC(n5nnc6ccccc65)CC4)cc3)c(-c3ccccc3)nc2c1	none (no result: DAX1 inh-1)
O=C(c1cc2cc(Cl)ccc2[nH]1)N1CCC2(CC1)OCCO2	hcDAF12 agonist 6.4, DAX1 inh-2 4.6 | DAX1 inh confirm inactive | SF1 mutant ctr 3.8
Nc1c2c(nc3sc4c(c13)CCCC4)CCCC2	hgDAF12 agonist 10.8
Cc1ccc(OCCOc2cccc(C=C3C(=O)NC(=O)NC3=O)c2)c(C)c1	hgDAF12 agonist 11.4, ssDAF12 agonist 1.4
Cc1ccc(OC(=O)N(C)C[C@H]2OCc3cnnn3CCCC(=O)N([C@@H](C)CO)C[C@@H]2C)cc1	none (no result: DAX1 inh-1)
O=C1NC(=O)C(=Cc2cccc(OCCOc3ccccc3)c2)C(=O)N1	hgDAF12 agonist 11.4
COC(=O)C1CC(OC(C)=O)C(=O)[C@H]2C1(C)CC[C@H]1C(=O)OC(c3ccoc3)CC12C (stereo not given in full)	none (no result: DAX1 inh-1)
O=C(c1cc2cc3ccc(Cl)cc3nc2o1)N1CCC2(CC1)OCCO2	none
Nc1ccccc1N=Cc1c(O)n(CCC2=CCCCC2)c(=O)[nH]c1=O	hcDAF12 agonist 9.6, hgDAF12 agonist 11.4 | LXR ag inactive | hcDAF12 ag inactive
CC1(C)NC(=S)C(C)(C)N1N=O	ssDAF12 agonist 6.5
Cc1cccc(C(C)c2cnc[nH]2)c1C (stereo not given)	none (no result: DAX1 inh-1)
CC(C)C(C(=O)NC(C)(C)C)N1C(=O)CN=C(c2ccccc2)c2ccccc21 (stereo not given)	none (no result: DAX1 inh-1)
NNCc1ccccc1	DAX1 inh-2 5.0! | DAX1 inh confirm inactive | SF1 mutant ctr 2.9
O=C1NC(=O)C(=Cc2ccc(OCCOc3ccc([N+](=O)[O-])cc3)cc2)C(=O)N1	none
C=C1[C@@H](C)C2[C@H](Cc3ccccc3)NC(=O)[C@]23[C@H](OC(C)=O)/C=C/[C@@](C)(O)C(=O)[C@@H](C)C/C=C/[C@H]3[C@@H]1O (stereo not given in full)	DAX1 inh-2 13.1 (no result: DAX1 inh-1) | DAX1 inh confirm 17.2 | SF1 mutant ctr inactive
Cc1ccc(N)c(C(=O)c2ccc(Br)cc2)c1	none
c1ccc2sc(NC3=NCCN3)nc2c1	hcDAF12 agonist 9.3 | LXR ag inactive | hcDAF12 ag 7.2
COc1cc(C(=O)O)cc(OC)c1OC	DAX1 inh-1 8.4
CCN1C(=O)N(CC)C(=O)C2(Cc3ccccc3N3CCN(c4ccccc4)CC32)C1=O (stereo not given)	hcDAF12 agonist 8.7 (no result: DAX1 inh-1) | LXR ag inactive | hcDAF12 ag inactive
O=C(NCCN1CCC2(CC1)C(=O)NCN2c1ccccc1)c1ccccc1F	none (no result: DAX1 inh-1)
O=C(NCCN1CCC2(CC1)C(=O)NCN2c1ccccc1)c1ccc2ccccc2c1	none (no result: DAX1 inh-1)
C=CCn1c(O)c(/C=C2\C=Nc3ccccc32)c(=O)[nH]c1=O	hcDAF12 agonist 6.7 (no result: DAX1 inh-1) | LXR ag inactive | hcDAF12 ag inactive
CCOc1cc(C=C2C(=O)NC(=O)NC2=O)ccc1OS(=O)(=O)c1ccccc1	none (no result: hcDAF12 agonist, hgDAF12 agonist, DAX1 inh-2, ssDAF12 agonist)
CCNC(=O)NC(=O)C(C)OC(=O)c1c(C)nn(Cc2ccccc2)c1Cl (stereo not given)	DAX1 inh-1 6.3
COc1cc2oc(=O)c(CC(=O)N3C[C@H]4C[C@@H](C3)c3cccc(=O)n3C4)c(C)c2cc1Cl	DAX1 inh-1 4.8
O=C1C(=O)N(c2ccccc2)P(=O)(N(CCCl)CCCl)N1c1ccccc1	hgDAF12 agonist 12.1, DAX1 inh-2 8.1 | DAX1 inh confirm 6.2 | SF1 mutant ctr 3.0
CC(C)CCP(=O)(O)O	none (no result: DAX1 inh-1)
CNC(=O)Oc1cccc(-c2cn3cc(Cl)ccc3n2)c1	hcDAF12 agonist 15.4, hgDAF12 agonist 13.1, DAX1 inh-2 5.8, ssDAF12 agonist 2.5 | DAX1 inh confirm 14.0 | SF1 mutant ctr 5.1 | LXR ag inactive | hcDAF12 ag 16.4
COC1CC=C2CCN3CCC4=C(CC(=O)OC4)C23C1 (stereo not given)	none (no result: DAX1 inh-1)
c1ccc(-c2nc(N3CCOCC3)s[n+]2-c2ccccc2)cc1	hgDAF12 agonist 11.6
Cc1ccccc1C(=O)NCCN1CCC2(CC1)C(=O)NCN2c1ccccc1	none (no result: DAX1 inh-1)
COc1ccc(C(=O)C2CCCN(CCc3ccccc3)C2)cc1OC (stereo not given)	DAX1 inh-2 6.3 (no result: DAX1 inh-1) | DAX1 inh confirm 6.0 | SF1 mutant ctr 3.7
CSc1ccc(C(=O)C2CCCN(Cc3cc4ccccc4[nH]3)C2)cc1 (stereo not given)	hcDAF12 agonist 6.7 | LXR ag inactive | hcDAF12 ag inactive
COC(=O)C1C(c2ccc(C)cc2)CC2CCC1N2C (stereo not given)	none (no result: DAX1 inh-1)
Cc1ccc(N)c(N)c1	DAX1 inh-2 6.6 | DAX1 inh confirm 5.5 | SF1 mutant ctr 3.2
O=C(N/N=C/c1c(O)n(CCC2=CCCCC2)c(=O)[nH]c1=O)c1ccccc1	none
